Our source for the growth values is PubChem BioAssay (NCI).

The panel holds about 83,000 compounds, 20% with a hit somewhere; the sample as a whole holds those more often.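 Interpretation: 100, growth as untreated; towards 0, rising growth inhibition; 0, no net growth; 0 to -100, cell death. Compounds scoring below 10 were considered active.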 A number with no mark means an inactive call. Calls of active or inactive are those of the source.

Holding throughout (test): NCI-60 one-dose screen, 48 h (100 = growth as untreated, 0 = no growth, -100 = all killed)
One experiment has as its system HCT-15 colon. Conditions: 10 µM unless noted.
A further experiment relates to HT29 colon. The settings on record: 10 µM unless noted.
The subject of another experiment is SNB-75 CNS. The settings on record: 10 µM.
A further experiment relates to U251 CNS. The settings on record: 10 µM unless noted.
Another experiment has as its system PC-3 prostate. The settings on record: 10 µM unless noted.
A further experiment relates to UACC-62 melanoma. The settings on record: 10 µM unless noted.
Another experiment relates to LOX IMVI melanoma. The settings on record: 10 µM unless noted.
A further experiment deals with SK-MEL-28 melanoma. The settings on record: 10 µM unless noted.
For the next experiment, the system named is SNB-19 CNS. Conditions: 10 µM unless noted.
The next experiment deals with SK-MEL-5 melanoma. The settings on record: 10 µM unless noted.

Take `Clc1ccc2c(NC3CCC(NC4CCCCC4)CC3)ccnc2c1` (stereo not given): the growth in the experiment on HCT-15 colon is 29.6%; in the experiment on HT29 colon, 7.7% (active); in the experiment on SNB-75 CNS, 79.6%; in the experiment with U251 CNS, 35.8%; with PC-3 prostate, 59.2%; in the experiment with UACC-62 melanoma, -31.3% (active). For the same compound, the growth in the experiment on LOX IMVI melanoma was 35.6%; in the experiment with SK-MEL-28 melanoma it was -10.5% (active).
For `COc1ccc(-c2nc(/C=N/Nc3cc(C)nc4ccc(Cl)cc34)c(C)o2)cc1`, the growth was -91.5% (active) in the experiment with HCT-15 colon; -96.1% (active) in the experiment on HT29 colon; -90.4% (active) in the experiment on SNB-19 CNS; -95.9% (active) in the experiment with U251 CNS; -73.1% (active) in the experiment on PC-3 prostate; 57% with SK-MEL-5 melanoma. The growth in the experiment with UACC-62 melanoma is 14.5%; in the experiment with LOX IMVI melanoma, -97% (active); in the experiment with SK-MEL-28 melanoma, -41.3% (active).
`COc1ccc(/C=C/c2c(C(C)=O)c(C)nc3ccccc23)cc1`: the growth is 95.8% with HCT-15 colon; 80.1% with HT29 colon; 82.1% with SNB-19 CNS; 94.8% in the experiment on U251 CNS; 76.1% in the experiment with PC-3 prostate; 33.3% with SK-MEL-5 melanoma. Also, the growth in the experiment with UACC-62 melanoma is 52.4%; in the experiment on LOX IMVI melanoma, 96.6%.
As to `COc1ccc(C(=O)N2NC(=O)/C(=C/c3ccccc3F)N=C2c2ccccc2)cc1`, the growth with HCT-15 colon was 112%; with HT29 colon, 113%; in the experiment on SNB-19 CNS it was 99%; with U251 CNS it was 96.7%; with PC-3 prostate, 104%; in the experiment with SK-MEL-5 melanoma, 113%. In addition, the growth in the experiment on UACC-62 melanoma was 102%; in the experiment on LOX IMVI melanoma, 102%; with SK-MEL-28 melanoma, 112%.
On to `Cc1cc(C2(c3cc(C)c(O)cc3C)OS(=O)(=O)c3ccccc32)c(C)cc1O`, for which the growth in the experiment with HCT-15 colon was 105%; with HT29 colon, 92.9%; in the experiment with SNB-19 CNS, 94.2%; in the experiment with U251 CNS, 78%; in the experiment on PC-3 prostate it was 87.2%; in the experiment with SK-MEL-5 melanoma it was 104%. For the same compound, the growth with UACC-62 melanoma is 90.9%; with LOX IMVI melanoma, 105%.
Regarding `C/C=C(\C)C(C(=O)NC1CCCCC1)N(C(=O)C1CCc2cc(F)ccc2O1)c1ccc(Cl)cc1` (stereo not given), the growth is 101% in the experiment with HCT-15 colon; 98.7% in the experiment with HT29 colon; 97.8% in the experiment with SNB-19 CNS; 102% in the experiment on U251 CNS; 94.5% in the experiment on PC-3 prostate; 97.2% in the experiment with SK-MEL-5 melanoma. The results for the growth in the experiment on UACC-62 melanoma and in the experiment with LOX IMVI melanoma were 92.3% and 94.1%, respectively.
Take `O=C(Nc1cccc(-n2cc(-c3ccncc3)c(-c3ccc(Cl)c(O)c3)n2)c1)c1ccccc1`: the growth in the experiment on HCT-15 colon was 58.2%; with HT29 colon, 53.5%; in the experiment with SNB-19 CNS, 99.7%; with U251 CNS it was 75.4%; in the experiment with PC-3 prostate, 50.3%; in the experiment on SK-MEL-5 melanoma, 59.4%. Also, the values for the growth in the experiment with UACC-62 melanoma, in the experiment on LOX IMVI melanoma and with SK-MEL-28 melanoma were 68.3%, 68.5% and 48.1%, respectively.
With `C/C(=N/NC(=S)Nc1ccccc1)c1nc2ccc(Cl)cc2[nH]1`, the growth was 0.555% (active) in the experiment with HCT-15 colon; -88.5% (active) in the experiment on HT29 colon; -75.5% (active) in the experiment with SNB-75 CNS; -33.7% (active) in the experiment on SNB-19 CNS; -44.2% (active) with U251 CNS; -47.7% (active) with PC-3 prostate. In addition, the values for the growth in the experiment on SK-MEL-5 melanoma, in the experiment on LOX IMVI melanoma and in the experiment on SK-MEL-28 melanoma were -97.3% (active), -75.8% (active) and -96.6% (active), respectively.
Consider `Nc1cc2c([nH]c[n+]2CC#CCCl)c(SCC#CCCl)n1`, for which the growth is -43.3% (active) with HCT-15 colon; -50.3% (active) in the experiment on HT29 colon; -66.8% (active) with SNB-19 CNS; -64.8% (active) in the experiment with U251 CNS; -20.3% (active) with PC-3 prostate; -93.3% (active) in the experiment on SK-MEL-5 melanoma. Also, the growth with UACC-62 melanoma was -91.5% (active); with LOX IMVI melanoma, -91% (active).
Consider `CC(C)(C)n1cc(-c2ccnc(NCCCNS(=O)(=O)c3ccccc3)c2)c(-c2cccc(O)c2)n1`, for which the growth in the experiment with HCT-15 colon is -4.07% (active); in the experiment on HT29 colon, 8.45% (active); in the experiment with SNB-19 CNS, 76%; in the experiment on U251 CNS, 48.5%; in the experiment with PC-3 prostate, 30.3%; in the experiment with SK-MEL-5 melanoma, 16.1%. Also, the growth with UACC-62 melanoma is 59.8%; in the experiment on LOX IMVI melanoma, -43.3% (active); with SK-MEL-28 melanoma, 44.1%.
For `Fc1ccc(-c2nc(-c3nc4ncccc4[nH]3)cc3c2[nH]c2ccccc23)cc1F`, the growth was 54.7% in the experiment on HCT-15 colon; 39.1% in the experiment with HT29 colon; 102% with SNB-19 CNS; 81.9% in the experiment with U251 CNS; 73.3% in the experiment on PC-3 prostate; 28.3% in the experiment with SK-MEL-5 melanoma. Moreover, the figures for the growth in the experiment with UACC-62 melanoma, in the experiment with LOX IMVI melanoma and in the experiment with SK-MEL-28 melanoma were 79.9%, 48.5% and 94%, respectively.
In the case of `COc1cc(-c2nn(-c3cccc(NC(=O)c4ccccc4)c3)cc2-c2ccncc2)ccc1Cl`, the growth in the experiment with HCT-15 colon is 19.2%; with HT29 colon, 2.03% (active); in the experiment on SNB-19 CNS, 50%; in the experiment on U251 CNS, 13.5%; in the experiment on PC-3 prostate, 10.5%; in the experiment on SK-MEL-5 melanoma, -49.4% (active). In addition, the growth in the experiment with UACC-62 melanoma is 32.5%; with LOX IMVI melanoma, 17.4%; with SK-MEL-28 melanoma, 34.4%.
In the case of `CC(=O)Oc1csc(N(C(C)=O)c2cc(C(=O)O)cc(C(=O)O)c2)n1`, the growth in the experiment with HCT-15 colon is 92.8%; with HT29 colon, 104%; in the experiment with SNB-19 CNS it was 97.2%; in the experiment with U251 CNS it was 88.5%; in the experiment with PC-3 prostate, -100% (active); in the experiment with SK-MEL-5 melanoma, 94%. For the same compound, the growth in the experiment on UACC-62 melanoma was 94.2%; in the experiment with LOX IMVI melanoma it was 90.2%; with SK-MEL-28 melanoma, 106%.
Regarding `COc1ccc(-n2c(=O)sc3c(Cl)nc(C)nc32)c(OC)c1`, the growth was 61.3% in the experiment on HCT-15 colon; 74.1% in the experiment on HT29 colon; 49.6% in the experiment with SNB-19 CNS; 51.6% in the experiment with U251 CNS; 85.2% with PC-3 prostate; 98.1% in the experiment on SK-MEL-5 melanoma. Further, the growth in the experiment on UACC-62 melanoma was 78.4%; with LOX IMVI melanoma, 29.1%; in the experiment on SK-MEL-28 melanoma, 83.3%.
Take `Cc1cc(C2=NNC(=O)Cc3cc4c(cc32)OCCO4)cc(C)c1N`: the growth in the experiment on HCT-15 colon is 31.7%; in the experiment on HT29 colon, 7.97% (active); in the experiment with SNB-19 CNS it was 48%; with U251 CNS, 36.6%; in the experiment on PC-3 prostate it was 49.1%; with SK-MEL-5 melanoma, 10.2%. Besides, the growth with UACC-62 melanoma is 44.1%; in the experiment on LOX IMVI melanoma it was 39.7%; in the experiment with SK-MEL-28 melanoma, 42.3%.
